Target: Solute carrier family 2, facilitated glucose transporter member 1 (Homo sapiens) (UniProt P11166)
Assay: ST_JUDE_LEISH: Cytotoxicity at 2uM final concentration against transgenic Leishmania Mexicana promastigotes LmGLUT1 that are glucose transport deficient and complemented with the human glucose transporter GLUT1. Activity is measured by DNA content using SYBR green in vitro
Type: functional

Solute carrier family 2, facilitated glucose transporter member 1 (Homo sapiens), sequence (P11166 whole entry): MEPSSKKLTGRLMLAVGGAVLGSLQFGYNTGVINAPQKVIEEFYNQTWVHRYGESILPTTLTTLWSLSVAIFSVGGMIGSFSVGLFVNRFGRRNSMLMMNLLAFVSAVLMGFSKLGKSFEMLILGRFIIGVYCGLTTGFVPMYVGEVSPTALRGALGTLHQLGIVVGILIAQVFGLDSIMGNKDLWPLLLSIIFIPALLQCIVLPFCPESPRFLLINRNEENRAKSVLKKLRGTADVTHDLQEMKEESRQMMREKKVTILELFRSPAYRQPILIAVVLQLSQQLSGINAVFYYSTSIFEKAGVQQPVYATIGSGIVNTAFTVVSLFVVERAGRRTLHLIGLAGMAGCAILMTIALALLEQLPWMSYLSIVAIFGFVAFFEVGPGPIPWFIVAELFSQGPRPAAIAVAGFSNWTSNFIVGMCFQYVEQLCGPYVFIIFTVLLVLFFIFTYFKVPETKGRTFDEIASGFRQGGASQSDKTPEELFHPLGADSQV

Compound | inhibition
Nc1ncc(-c2cccc(F)c2)cc1-c1nc2cc(F)ccc2[nH]1 | 4.17%
Cc1cc(F)ccc1C1CCN(CCCCNC(=O)c2ccc(NC(=O)c3ccc(Cl)cc3)cc2)CC1 | 1.66%
CCCc1cc(Cc2cnc(N)nc2N)cc(CCC)c1OCCCCC(=O)OC | 3.01%
COc1cc(CN/C(=N/c2ccc(-c3ccccc3)cc2)Nc2ccc(C#N)cc2O)cc(OC)c1 | 1.7%
COc1cccc2cc(C(=O)N[C@@H](CC(C)C)C(=O)N[C@H](C=NNC(=O)OC(C)(C)C)Cc3ccccc3)oc12 | 7.26%
COc1cccc(CCN(Cc2ccccc2-c2ccc(CNC3CC(C)(C)NC(C)(C)C3)cc2)C(=O)NC2CCCCC2)c1 | 0.9%
O=C(NC1CCCCN(Cc2ccccc2O)C1)c1ccc(Cl)c(Cl)c1 (stereo not given) | 7.63%
Cc1cccc2nc(-c3cccc(-c4cccc(CNCCN5CCNCC5)c4)c3)[nH]c12 | 0.34%
Cc1c(CNCCCNc2nc3ccccc3[nH]2)[nH]c2cc(Cl)cc(Cl)c12 | 25.5%
COCCNCC(O)Cn1c2ccc(Cl)cc2c2cc(Cl)ccc21 (stereo not given) | -1.12%
Cc1ccccc1C(O)CNc1ccnc(Nc2cccc(C#N)c2)n1 (stereo not given) | 3.5%
CC(C)NCC(=O)Nc1cccc(C(=O)Nc2cccc(C(F)(F)F)c2)c1 | 4.13%
O=C(/C=C/c1ccc(Cl)cc1)NCCCCCN1CCCC(C(=O)Nc2ccc(Cl)cc2)C1 (stereo not given) | 3.89%
N#Cc1cccc(CN2CCCN(Cc3cccc(C(=O)Nc4ccc(Cl)cc4)c3)CC2)c1 | 0.81%
FC(F)(F)c1cccc(Nc2nc3ccccc3nc2Nc2cccc(C(F)(F)F)c2)c1 | -0.24%
CCCCOC(=O)[C@H](CCC)NC(=O)c1ccc(NS(=O)(=O)c2ccc3nc(N)[nH]c(=O)c3c2)cc1 | 0.2%
O=C(Cc1cccnc1)N(Cc1ccc(-c2ccc(CNCc3cccnc3)cn2)cc1)C1CCN(Cc2ccccc2)CC1 | -1.34%
COc1ccccc1CCCON1C(=N)N=C(N)NC1(C)C | 5.24%
Cc1cc(N[C@@H](Cc2ccccc2)C(=O)Nc2ccccc2)nc(NCC2CCCCC2)n1 | 12.8%
CCN(CC)CCNC(=O)c1ccc(N/C=C2\C(=O)Nc3ccc(S(=O)(=O)Cc4c(Cl)cccc4Cl)cc32)cc1 | -0.98%

Compound | inhibition
CC(C)(C)c1ccc(CN2CCC(CNC(=O)c3cc(-c4ccccc4)nc4ccccc34)CC2)cc1 | -2.07%
CC(=O)c1ccc(NC(=O)C2c3ccccc3C(=O)N(CC(C)C)C2c2cccs2)cc1 (stereo not given) | -0.43%
COc1cc(Nc2ncnc3cc(OC)c(OC)cc23)cc([N+](=O)[O-])c1 | -1.65%
CC(C)CCNc1nc(NCc2ccccc2)c2cc(O)ccc2n1 | 5.89%
CCN1CCC(N(Cc2ccc(-c3ccc(C(F)(F)F)cc3)cc2)C(=O)Cn2c(CCc3cccc(F)c3F)cc(=O)c3ccccc32)C1 (stereo not given) | 0.08%
CCNCCCC(C)Nc1ccnc2cc(Cl)ccc12 (stereo not given) | -2.28%
O=S(=O)(c1ccccc1)C1CC1 | 1.39%
CCC(C)c1ccc(O)c(NC(=O)c2cncc(Br)c2)c1 (stereo not given) | -0.89%
CC(C)(C)CCN1CCC(NC(=O)c2ccc(-c3cccc(C(F)(F)F)c3)s2)CC1 | 1.71%
CC(C)(C)OC(=O)NCc1ccc(Nc2nnc(-c3cccc(C(=O)NCc4cc(C(F)(F)F)cc(C(F)(F)F)c4)c3)o2)cc1 | 7.94%
CCCCCCNC(=N)c1ccc(OCCCCCOc2ccc(C(=N)NCCCCCC)cc2)cc1 | 58.5%
CS(=O)(=O)N(CC(O)Cn1c2ccc(Cl)cc2c2cc(Cl)ccc21)c1ccccc1 (stereo not given) | 0.79%
CCCCCCCNCCNc1cc(C)nc2ccccc12 | 2.03%
NC(=O)C1Cc2ccccc2CN1CC(=O)Nc1ccccc1Sc1ccccc1 (stereo not given) | 2.73%
Cc1cc(=O)c(-c2ccc(Oc3ccc(C(F)(F)F)cc3)cc2)c(C)n1O | -1.23%
CCOc1ccccc1C(=O)Nc1cccc(-c2nc3ncccn3c2C)c1 | 2.41%
Cn1cncc1-c1ccc2c(-c3ccsc3)cnc(N)c2c1 | 5.58%
CCCN(CCC)CCCNc1ccc(C(=O)Nc2ccc(C(C)C)cc2)cc1[N+](=O)[O-] | 32.7%
CN1CCN(CC(O)CNC(=O)Nc2ccc(Br)cc2)CC1 (stereo not given) | 3.01%
COc1cc(NC(=O)C(c2ccc(Cl)cc2)C(C)C)cc(OC)c1OC (stereo not given) | 2.52%

Target: Hexose transporter 1 (Plasmodium falciparum) (UniProt O97467)
Assay: ST_JUDE_LEISH: Cytotoxicity at 2uM final concentration against transgenic Leishmania Mexicana promastigotes LmPfHT that are glucose transport deficient and complemented with the Plasmodium falciparum hexose transporter. Activity is measured by DNA content using SYBR green in vitro
Type: functional

Compound | inhibition
Nc1ncc(-c2cccc(F)c2)cc1-c1nc2cc(F)ccc2[nH]1 | 11.1%
Cc1cc(F)ccc1C1CCN(CCCCNC(=O)c2ccc(NC(=O)c3ccc(Cl)cc3)cc2)CC1 | 0.36%
CCCc1cc(Cc2cnc(N)nc2N)cc(CCC)c1OCCCCC(=O)OC | 0.4%
COc1cc(CN/C(=N/c2ccc(-c3ccccc3)cc2)Nc2ccc(C#N)cc2O)cc(OC)c1 | 0.59%
COc1cccc2cc(C(=O)N[C@@H](CC(C)C)C(=O)N[C@H](C=NNC(=O)OC(C)(C)C)Cc3ccccc3)oc12 | 6.28%
COc1cccc(CCN(Cc2ccccc2-c2ccc(CNC3CC(C)(C)NC(C)(C)C3)cc2)C(=O)NC2CCCCC2)c1 | 0.87%
O=C(NC1CCCCN(Cc2ccccc2O)C1)c1ccc(Cl)c(Cl)c1 (stereo not given) | 5.13%
Cc1cccc2nc(-c3cccc(-c4cccc(CNCCN5CCNCC5)c4)c3)[nH]c12 | -3.8%
Cc1c(CNCCCNc2nc3ccccc3[nH]2)[nH]c2cc(Cl)cc(Cl)c12 | 49.4%
COCCNCC(O)Cn1c2ccc(Cl)cc2c2cc(Cl)ccc21 (stereo not given) | -1.7%
Cc1ccccc1C(O)CNc1ccnc(Nc2cccc(C#N)c2)n1 (stereo not given) | 4.38%
CC(C)NCC(=O)Nc1cccc(C(=O)Nc2cccc(C(F)(F)F)c2)c1 | 2.76%
O=C(/C=C/c1ccc(Cl)cc1)NCCCCCN1CCCC(C(=O)Nc2ccc(Cl)cc2)C1 (stereo not given) | 5.61%
N#Cc1cccc(CN2CCCN(Cc3cccc(C(=O)Nc4ccc(Cl)cc4)c3)CC2)c1 | 0.19%
FC(F)(F)c1cccc(Nc2nc3ccccc3nc2Nc2cccc(C(F)(F)F)c2)c1 | 0.5%
CCCCOC(=O)[C@H](CCC)NC(=O)c1ccc(NS(=O)(=O)c2ccc3nc(N)[nH]c(=O)c3c2)cc1 | -1.82%
O=C(Cc1cccnc1)N(Cc1ccc(-c2ccc(CNCc3cccnc3)cn2)cc1)C1CCN(Cc2ccccc2)CC1 | -0.95%
COc1ccccc1CCCON1C(=N)N=C(N)NC1(C)C | 5.03%
Cc1cc(N[C@@H](Cc2ccccc2)C(=O)Nc2ccccc2)nc(NCC2CCCCC2)n1 | 11.3%
CCN(CC)CCNC(=O)c1ccc(N/C=C2\C(=O)Nc3ccc(S(=O)(=O)Cc4c(Cl)cccc4Cl)cc32)cc1 | -0.63%

Compound | inhibition
CC(C)(C)c1ccc(CN2CCC(CNC(=O)c3cc(-c4ccccc4)nc4ccccc34)CC2)cc1 | 0.33%
CC(=O)c1ccc(NC(=O)C2c3ccccc3C(=O)N(CC(C)C)C2c2cccs2)cc1 (stereo not given) | 0.9%
COc1cc(Nc2ncnc3cc(OC)c(OC)cc23)cc([N+](=O)[O-])c1 | 0.11%
CC(C)CCNc1nc(NCc2ccccc2)c2cc(O)ccc2n1 | 5.74%
CCN1CCC(N(Cc2ccc(-c3ccc(C(F)(F)F)cc3)cc2)C(=O)Cn2c(CCc3cccc(F)c3F)cc(=O)c3ccccc32)C1 (stereo not given) | 1.38%
CCNCCCC(C)Nc1ccnc2cc(Cl)ccc12 (stereo not given) | -2.68%
O=S(=O)(c1ccccc1)C1CC1 | 0.38%
CCC(C)c1ccc(O)c(NC(=O)c2cncc(Br)c2)c1 (stereo not given) | 0.04%
CC(C)(C)CCN1CCC(NC(=O)c2ccc(-c3cccc(C(F)(F)F)c3)s2)CC1 | 5.61%
CC(C)(C)OC(=O)NCc1ccc(Nc2nnc(-c3cccc(C(=O)NCc4cc(C(F)(F)F)cc(C(F)(F)F)c4)c3)o2)cc1 | 7.58%
CCCCCCNC(=N)c1ccc(OCCCCCOc2ccc(C(=N)NCCCCCC)cc2)cc1 | 59.4%
CS(=O)(=O)N(CC(O)Cn1c2ccc(Cl)cc2c2cc(Cl)ccc21)c1ccccc1 (stereo not given) | 1.45%
CCCCCCCNCCNc1cc(C)nc2ccccc12 | 7.41%
NC(=O)C1Cc2ccccc2CN1CC(=O)Nc1ccccc1Sc1ccccc1 (stereo not given) | 2.07%
Cc1cc(=O)c(-c2ccc(Oc3ccc(C(F)(F)F)cc3)cc2)c(C)n1O | -2.25%
CCOc1ccccc1C(=O)Nc1cccc(-c2nc3ncccn3c2C)c1 | -0.3%
Cn1cncc1-c1ccc2c(-c3ccsc3)cnc(N)c2c1 | 6.85%
CCCN(CCC)CCCNc1ccc(C(=O)Nc2ccc(C(C)C)cc2)cc1[N+](=O)[O-] | 22.2%
CN1CCN(CC(O)CNC(=O)Nc2ccc(Br)cc2)CC1 (stereo not given) | 3.45%
COc1cc(NC(=O)C(c2ccc(Cl)cc2)C(C)C)cc(OC)c1OC (stereo not given) | 1.79%
